Laboratory results published in PubChem BioAssay (NCATS).
Records with an inconclusive call do not appear. Activity calls are given as the source filed them. Unless noted, calls follow the shape of the dose curve; as a rule, active = well fitted curve in the direction sought with a large enough effect; inconclusive = small, poorly fitted or top-dose-only effect, or another doubt; inactive = no such curve, though single readings can be large; an effect the other way counts as inactive or inconclusive.

Legend:
[1] = biological target: 3',5'-cyclic-AMP phosphodiesterase 4B (Homo sapiens) (UniProt Q07343); assay: qHTS Assay for Inhibitors of PDE-IV (AID 607; active = well fitted activation curve with a large enough effect in the main read-out, with a control signal flat, not every such curve was filed as active); settings: HEK293 ACTOne CNG channel cells, membrane potential fluorescence; series mostly up to 22.9 µM
Summary of the method: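 Cell-based read-out of cAMP via a modified cyclic nucleotide-gated channel and membrane potential dye (535/590 nm) in HEK293 cells expressing PDE4 endogenously. Compounds tested up to 22.9 uM final; 100 uM RO 20-1724 reference.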

[2] = Cellular Toxicity (caspase-3) HepG2 (AID 654); settings: HepG2 caspase-3 activation, luminescence, 0% = DMSO only, 100% = tamoxifen; series mostly up to 92.2 µM;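 also: cells exposed to compound for 16 hours before reading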
Summary of the method: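 HepG2 cells (1500/well) were treated 16 h at 37 °C in complete medium, then caspase 3/7 activity was read by Caspase-Glo luminescence. Data were normalized to DMSO and 100 uM tamoxifen; AC50 came from Hill-equation fits of qHTS concentration-response.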

[3] = Cellular Toxicity (caspase-3) Jurkat (AID 655); settings: Jurkat caspase-3 activation, luminescence, DMSO = 0%, tamoxifen = 100%; series mostly up to 92.2 µM;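 also: cells exposed to compound for 16 h at 37 °C before reading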
Summary of the method: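 qHTS in human Jurkat T-cell leukemia line: 16 hr compound treatment at 37 °C, caspase-3/7 activity measured by Caspase-Glo luminescence. AC50 derived from Hill equation.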

[4] = Cellular Toxicity (caspase-3) HUV-EC-C (AID 656); settings: HUV-EC-C cells, caspase-3 activation (apoptosis), vehicle = 0, 100 µM tamoxifen = 100%; series mostly up to 92.2 µM
Summary of the method: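 Concentration-dependent caspase 3/7 induction was assessed in HUV-EC-C cells exposed for 16 hours. Data scaled between DMSO and tamoxifen (100 uM) controls.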

[5] = Cellular Toxicity (caspase-3) SHSY5Y (AID 657); settings: SH-SY5Y caspase-3 activation, DMSO zero, 10 µM staurosporine = 100%; series mostly up to 91.7 µM
Summary of the method: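 Readout: caspase-cleaved peptide-aminoluciferin substrate driving luciferase light in SH-SY5Y neuroblastoma cells after 16 h treatment. Response normalized to DMSO and 10 uM staurosporine controls.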

[6] = Cellular Toxicity (caspase-3) BJ (AID 658); settings: BJ fibroblasts, luminescence, normalized: DMSO 0%, staurosporine 100%; series mostly up to 91.7 µM
Summary of the method: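 Luminescent aminoluciferin-substrate cleavage reports caspase 3/7 activity in normal human BJ fibroblasts after 16 hr compound exposure at 37 °C. Normalized to DMSO (basal) and 10 uM staurosporine (100%); AC50 from Hill fit of concentration-response.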

[7] = Cellular Toxicity (caspase-3) MRC-5 (AID 659); settings: MRC-5 cells, luminescence, normalized: DMSO 0%, 10 µM staurosporine 100%; series mostly up to 91.7 µM
Summary of the method: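 Luminescence from caspase-cleaved aminoluciferin substrate (Caspase-Glo 3/7, 1 hr RT) reports caspase 3/7 activity in MRC-5 lung fibroblasts after 16 hr compound exposure. Normalized to DMSO basal and 10 uM staurosporine as 100%; AC50 from Hill fits.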

[8] = Cellular Toxicity (caspase-3) Mesangial (AID 660); settings: mesangial cells, normalized: DMSO 0%, 100 µM tamoxifen 100%; series mostly up to 91.7 µM;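 also: cells exposed to compound for 16 h before the caspase read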
Summary of the method: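 Human renal glomerular mesangial cells, 1000/well, 5 h at 37 C before 16 h compound treatment. Caspase-Glo 3/7 luminescence after 20 min; normalized to DMSO and 100 uM tamoxifen, AC50 from Hill fit.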

[9] = Cellular Toxicity (caspase-3) SK-N-SH (AID 661); settings: SK-N-SH caspase-3 activation, qHTS, DMSO as zero, staurosporine as full; series mostly up to 91.7 µM
Summary of the method: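 Human SK-N-SH neuroblastoma cells, 1500/well, were exposed to compounds for 16 hours at 37 °C. Caspase-Glo 3/7 luminescence was normalized to DMSO (basal) and 10 uM staurosporine (100%), and AC50 came from a Hill fit.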

[10] = Cellular Toxicity (caspase-3) H-4-II-E (AID 663); settings: H-4-II-E rat hepatoma, scaled: DMSO 0%, 100 µM tamoxifen 100%; series mostly up to 92.2 µM;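 also: cells exposed to compound for 16 hr before readout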
Summary of the method: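 Luminescence from caspase-cleaved aminoluciferin substrate, read 20 min after reagent addition, reports caspase 3/7 activation in rat H-4-II-E cells after 16 hr compound exposure. Normalized to DMSO (basal) and 100 uM tamoxifen (100%); AC50 from Hill fits.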

Measured: outcome

3',5'-cyclic-AMP phosphodiesterase 4B (Homo sapiens), sequence (Q07343 whole entry, looked up): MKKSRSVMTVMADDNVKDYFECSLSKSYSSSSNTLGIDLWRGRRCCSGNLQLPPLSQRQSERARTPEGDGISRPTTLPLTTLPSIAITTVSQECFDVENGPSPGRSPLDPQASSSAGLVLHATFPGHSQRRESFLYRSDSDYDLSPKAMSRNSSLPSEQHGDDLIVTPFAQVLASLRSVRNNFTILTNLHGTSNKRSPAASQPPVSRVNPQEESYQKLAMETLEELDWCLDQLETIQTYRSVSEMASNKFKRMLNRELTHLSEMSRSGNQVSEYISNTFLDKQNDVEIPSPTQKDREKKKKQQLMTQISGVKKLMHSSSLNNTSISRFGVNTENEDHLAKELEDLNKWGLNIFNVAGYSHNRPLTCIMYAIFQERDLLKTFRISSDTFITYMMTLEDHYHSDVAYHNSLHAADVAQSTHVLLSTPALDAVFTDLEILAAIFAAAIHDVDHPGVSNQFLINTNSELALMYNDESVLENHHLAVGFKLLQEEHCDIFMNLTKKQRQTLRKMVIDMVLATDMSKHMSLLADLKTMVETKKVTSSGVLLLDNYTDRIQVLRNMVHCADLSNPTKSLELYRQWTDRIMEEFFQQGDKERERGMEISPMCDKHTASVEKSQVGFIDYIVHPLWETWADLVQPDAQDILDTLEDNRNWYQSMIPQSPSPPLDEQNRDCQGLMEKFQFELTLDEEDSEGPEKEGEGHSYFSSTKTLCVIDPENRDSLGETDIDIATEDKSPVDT

C[C@]1(C2CCCC2)Cc2cc(OCC(=O)O)c(Cl)c(Cl)c2C1=O
inactive: [1]

COc1ccc(CCC(=O)c2c(O)cc(O[C@@H]3O[C@H](CO)[C@@H](O)[C@H](O)[C@H]3O[C@@H]3O[C@@H](C)[C@H](O)[C@@H](O)[C@H]3O)cc2O)cc1O
not listed: [1]
inactive: all other assays above

CC(C)C[C@H](NC(=O)[C@@H]1O[C@H]1C(=O)O)C(=O)NCCCCN=C(N)N
inactive: [1]

CCc1cccc2c3c([nH]c12)[C@@](CC)(CC(=O)O)OCC3
inactive: [1]

C=C1C[C@]23C[C@@]1(O)CC[C@H]2[C@@]12C=C[C@H](O)[C@@](C)(C(=O)O1)[C@H]2[C@@H]3C(=O)O
not listed: [1]
inactive: all other assays above
